# Hits are enriched below; roughly 4.7% of the tested compounds scored in any of these assays.
# D1 PAM – Potentiators of Human D1 Dopamine Receptor: qHTS | HEK293 TREx D1 cells, calcium flux, dopamine EC20 potentiation | potentiation, % at 10 µM | D(1A) dopamine receptor (Homo sapiens), P21728 | 360,000 tested, 0.036% active | AID 504651, 2011; in the data active = potentiation above about 30%; note: 0% is about no effect
# D1 ag – Allosteric Agonists of the Human D1 Dopamine Receptor: qHTS; HEK293 T-REx D1 cells, calcium flux, agonist mode; 360,000 tested, 1% active; D(1A) dopamine receptor (Homo sapiens), P21728; activation, % at 2 µM; note: 0% is about no effect
#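 Agonism was scored from calcium flux recorded over 180 s (1 read/s) after pintool compound addition, following a 10-cycle baseline. Cells were inducible force-coupled HEK293 TREx D1, plated overnight at 30 C and loaded with no-wash calcium dye.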
# TRHR agonist – qHTS for Small Molecule Agonists and Allosteric Enhancers of Human TRH Receptor: Primary Screen for Agonists | Thyrotropin-releasing hormone receptor (Homo sapiens), P34981 | TRHR cells, calcium flux fluo-8, FDSS agonist mode | activation, % at 2 µM | 360,000 tested, 0.18% active; note: 0% is about no effect
# Target sequence (P34981 whole entry, looked up): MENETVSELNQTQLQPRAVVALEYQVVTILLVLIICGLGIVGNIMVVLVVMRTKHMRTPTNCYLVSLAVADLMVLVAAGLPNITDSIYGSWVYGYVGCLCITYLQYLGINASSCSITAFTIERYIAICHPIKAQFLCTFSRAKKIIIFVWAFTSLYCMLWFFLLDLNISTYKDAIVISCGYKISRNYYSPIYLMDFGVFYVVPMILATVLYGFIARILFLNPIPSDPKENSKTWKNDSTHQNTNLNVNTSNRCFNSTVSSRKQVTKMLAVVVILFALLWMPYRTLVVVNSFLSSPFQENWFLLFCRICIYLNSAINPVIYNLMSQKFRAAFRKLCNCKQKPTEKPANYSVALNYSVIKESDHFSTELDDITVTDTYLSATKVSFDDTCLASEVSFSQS
#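 In this calcium-flux screen, cells bearing human TRHR are dye-loaded with fluo-8, baselined for 10 cycles, then exposed to library compounds; positive kinetic calcium responses during the agonist phase mark hits, with TRH as control.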
# TRHR PAM – qHTS for Small Molecule Agonists and Allosteric Enhancers of Human TRH Receptor: Primary Screen for Enhancers; Thyrotropin-releasing hormone receptor (Homo sapiens), P34981; TRHR cells, fluo-8 calcium fluorescence, EC20 TRH enhancement; enhancement, % at 2 µM; 360,000 tested, 0.66% active; in the data active = enhancement above about 30%; note: 0% is about no effect
#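 TRHR-expressing cells loaded with fluo-8 calcium dye were read kinetically (ex 480/em 530) during compound addition, then stimulated with an EC20 of TRH (10 nM final). Enhancement of the Gq-mediated intracellular calcium response was scored.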
# D1 antag – Antagonist of Human D 1 Dopamine Receptor: qHTS; HEK293 TREx D1 cells, calcium flux, dopamine EC80; active compounds read low; activity change, negative = inhibition, % at 10 µM; 360,000 tested, 3.2% active; in the data active = activity change below about -30%; note: % is set by controls: 0 for no effect and ±100 for the full control effect
#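 HEK293 T-REx cells expressing inducible, force-coupled D1 receptor; no-wash Ca dye, 30–90 min RT. Cmpd → 180 s read at 1 Hz → EC80 DA → 180 s read.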
# * hit, by the source's call; . = no result given; ! = not active in a repeat. Cut-off read from the data, not from the text of the source, unless noted: active = activation above about 30%; inactive = the rest.
SMILES,D1 PAM,D1 ag,TRHR agonist,TRHR PAM,D1 antag
NNc1nc(-c2ccccc2)cc(-c2ccccc2)n1,-4,5,0,-3,1
CC1C(=O)N2CCCc3cc(S(=O)(=O)N4CCN(c5cccc(Cl)c5)CC4)cc1c32 (stereo unspecified),-7,1,0,-2,-2
CCOc1ccccc1N(CC(=O)Nc1ccccc1C(=O)O)S(C)(=O)=O,-6,0,1,5,-45*
NNC(=O)c1ccc(Cn2cc(Cl)cn2)cc1,-4,2,0,-3,-15
O=C(O)/C=C\C(=O)Nc1ccc(Oc2ccc(Br)cc2)cc1,-4,-1,1,0,-31*
CCc1nnc(NC(=O)CSc2ncnc3c2oc2ccccc23)s1,0,2,0,7,3
O=C1CC(c2ccccc2)Sc2nc(-c3ccc(F)cc3)nn21 (stereo unspecified),-2,2,0,1,16
Cc1ccc(NC(=O)CN(CCc2ccccc2)S(C)(=O)=O)cc1,2,5,1,6,-2
COc1cc(CNC2CCCC2)cc(Cl)c1OCc1ccc(F)cc1,-6,32*,3,-6,4
CCOC(=O)CSc1nc2ccc(NC(=O)COc3ccccc3)cc2s1,-2,10,0,-4,-36*
CCCN(CCC)C(C)C(=O)NCC1(c2ccccc2)CCCC1 (stereo unspecified),-4,0,9,-10,-41*
Cc1cc2nc3c(=O)n(C)c(=O)n(C)c3nc2cc1N=CN(C)C,0,46*,19,3,-12
COc1ccccc1NC(=O)C1CCN(S(=O)(=O)c2ccc3c(c2)NC(=O)C(C)S3)CC1 (stereo unspecified),-1,13,1,-1,-30*
CCOc1ccc(NC2=NCC(=O)N2CCc2ccccc2)cc1,9,102*,-2,0,-65*
CCOc1ccc2nc(N(CCN(C)C)C(=O)c3cc4ccccc4cc3OC)sc2c1,-5,5,0,-1,2
CCC(Oc1ccc(F)cc1)C(=O)Nc1nc2c(s1)CCCC2 (stereo unspecified),2,9,1,-3,-4
Cc1cccc(CSCc2ccc(C(=O)NCCc3ccccc3)o2)c1,-2,11,0,-7,-79*
CCOc1cc(/C=C/C(=O)c2ccc(OC)c(CN3CCOCC3)c2)cc(Br)c1O,-5,41*,40*,-7,-1
Cc1cc(NC(=O)c2ccco2)cc(-c2nc3cc(Cl)ccc3o2)c1O,-2,0,2,-5,-10
O=C(O)CCN(Cc1ccccc1)S(=O)(=O)c1ccc(Cl)cc1F,-2,2,0,4,-38*
CCOC(=O)c1cccc(NC(=O)c2cnc3sc(N4CCOCC4)nn3c2=O)c1,0,1,0,8,-9
COCCCNC(=S)N(Cc1ccccc1)Cc1ccccc1,-2,1,6,2,0
CC(=O)c1cccc(NS(=O)(=O)N2CCOCC2)c1,-6,1,1,6,6
CC(Oc1ccc2ccc(=O)oc2c1)C(=O)NC(Cc1c[nH]c2ccc(O)cc12)C(=O)O (stereo unspecified),-8,0,1,-21,-87*
CC(=O)c1ccc(NC(=O)NC2CC(=O)N(c3ccc4c(c3)OCCO4)C2)cc1 (stereo unspecified),-5,0,0,5,0
SMILES,D1 PAM,D1 ag,TRHR agonist,TRHR PAM,D1 antag
CC1=C(C#N)C(NC(=O)c2ccccc2)(C(F)(F)F)C(=O)N1 (stereo unspecified),-1,0,0,0,0
CN(Cc1ccc(OC(F)F)cc1)C(=O)c1ccc(S(=O)(=O)N(C)c2ccccc2)cc1,-6,9,3,-5,-40*
Cn1cc(CN2CCN(c3ccc(Cl)cn3)CC2)c(-c2ccccc2F)n1,1,0,-1,-2,1
COc1cc(C(C(=O)NCC2CCCO2)N(C(=O)Cn2nnc3ccccc32)c2ccc(OC)c(OC)c2)ccc1O (stereo unspecified),-4,0,0,4,-80*
Cc1ccc(S(=O)(=O)N2CCC(C(=O)OCC(=O)N(C)C3CCCCC3)CC2)cc1C,-10,3,1,-2,-38*
COc1ccc(OCc2cc(C(=O)N(C)C3CCOCC3)no2)c2ccccc12,-1,4,0,-1,9
S=c1[nH]nc(-c2ccncc2)n1/N=C/C=C/c1ccco1,-5,0,0,-11,-2
Cc1ccc(C(=O)NC(=S)Nc2ccc(CN3CCCCC3)cc2)c(C)c1,-11,12,0,-5,-42*
COc1ccccc1NS(=O)(=O)c1cc(NC(=O)c2cccs2)ccc1N1CCOCC1,2,3,1,0,-30*
O=C(CSCc1ccccc1Cl)NN=C1CCCCCC1,1,2,0,-3,6
CCCCOc1cccc(C(=O)Nc2ccc(N3CCN(CC)CC3)cc2)c1,-8,7,0,-1,-51*
CCOC(=O)N1CCN(c2c(Nc3cc(C)[nH]n3)c(=O)c2=O)CC1,.,3,0,35*,24
Cc1oc(-c2ccccc2)nc1CNC(=O)NC1CCCCC1,0,1,-1,5,-1
COc1ccc2nc(S(=O)Cc3ncc(C)c(OC)c3C)[nH]c2c1 (stereo unspecified),-2,2,-1,32*,-13
O=C(c1ccccc1Cl)N1CCCC(c2nc3c(nnn3Cc3ccc(F)cc3F)c(=O)[nH]2)C1 (stereo unspecified),3,-3,0,-15,5
COc1cc2c(cc1OC)-c1nnnn1C(C)(C)C2,0,3,0,10,4
O=C(C1CCC1)N1CCc2cc(S(=O)(=O)NCCN3CCN(c4ccccc4F)CC3)ccc21,-10,3,2,0,-39*
CC1(C)C2CCC1(CS(=O)(=O)N1CCC(C(N)=O)CC1)C(=O)C2 (stereo unspecified),-4,4,1,2,13
CCc1ccc(NC(=O)CC2C(=O)OCCN2CC)cc1 (stereo unspecified),-5,-1,1,8,-75*
